SMILES strings stand for the structures. Records with an inconclusive call do not appear. Active and inactive are the calls of the source. How the source made its calls, unless noted: active means hit-call score of the fitted dose curve at least 0.9, where 1 is the maximum; inconclusive means response in the unintended direction; inactive means score below 0.9.

The source of these data is PubChem BioAssay (EPA / NIEHS).

The nature of experiment [1]: TOX21_p53_BLA_p2_viability: Viability Assessment in the Tox21 HCT-116 p53 Agonism Beta-lactamase Assay, Phase 2 (AID 2283591).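 Further: actives lower the ATP signal meaning cytotoxicity.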 The method in brief: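 HCT116 p53-bla cells, 4000/well, dosed after 5 h plating (217-fold dilution of DMSO stocks) and incubated 16 h at 37C. Viability taken as cellular ATP by CellTiter-Glo luminescence after 30 min RT; signal loss marks cytotoxicity.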

The nature of experiment [2]: TOX21_p53_BLA_p3_viability: Viability Assessment in the Tox21 HCT-116 p53 Agonism Beta-lactamase Assay, Phase 3 (AID 2283593).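 Further: cells exposed to compound for 16 h before reading.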 The method in brief: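 HCT116 cells, 4000/well, dosed 5 h after plating by pin transfer (217-fold dilution from DMSO stock) and incubated 16 h at 37C, 5% CO2. Viability read as ATP luminescence with CellTiter-Glo after 30 min at room temperature.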

The target in experiment [3] is Cellular tumor antigen p53 (Homo sapiens) (UniProt P04637). The experiment is described as follows: TOX21_p53_BLA_p3_ratio: Tox21 HCT-116 p53 Agonism Beta-lactamase Assay, Ratio, Phase 3 (AID 2283596). In outline: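 Cells were seeded at 4000/well, rested 5 h at 37C, then dosed with DMSO compound solutions (217-fold dilution) for 16 h. CCF4-AM substrate was loaded for 2 h at room temperature, and the 460/530 nm emission ratio was fitted for gain of signal versus DMSO.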

The nature of experiment [4]: TOX21_p53_BLA_p4_viability: Viability Assessment in the Tox21 HCT-116 p53 Agonism Beta-lactamase Assay, Phase 4 (AID 2283597).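 Further: hits lower the luminescence signal meaning cytotoxicity.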 The method in brief:
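Cytotoxicity was inferred from loss of CellTiter-Glo luminescence. HCT116 cells had been dosed with compounds after 5 h plating, incubated 16 h at 37C and 5% CO2, and exposed to the CCF4-AM substrate for 2 h.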

The target of experiment [5] is Cellular tumor antigen p53 (Homo sapiens) (UniProt P04637). The experiment is described as follows: TOX21_p53_BLA_p5_ratio: Tox21 HCT-116 p53 Agonism Beta-lactamase Assay, Ratio, Phase 5 (AID 2283599). In outline:
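HCT-116 p53-bla cells (4000/well) plated 5 h, dosed with compound (217-fold DMSO dilution) for 16 h at 37 C; CCF4-AM substrate 2 h at room temperature. Activity is the 460/530 nm emission ratio (405 nm excitation), fitted in gain-of-signal direction versus DMSO.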

The nature of experiment [6]: TOX21_p53_BLA_p5_viability: Viability Assessment in the Tox21 HCT-116 p53 Agonism Beta-lactamase Assay, Phase 5 (AID 2283600). The method in brief:
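Luciferase-coupled ATP quantitation of cells treated for 16 h (37C, 5% CO2) with test chemicals delivered in DMSO via a 217-fold dilution; 4000 cells/well; reagent incubated 30 min at room temperature before luminescence reading.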

For experiment [7], the target named is Cellular tumor antigen p53 (Homo sapiens) (UniProt P04637). As to the kind of experiment: TOX21_p53_BLA_p4_ratio: Tox21 HCT-116 p53 Agonism Beta-lactamase Assay, Ratio, Phase 4 (AID 2283601). The method in brief: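 HCT-116 p53 beta-lactamase reporter cells (4000/well) preincubated 5 h, then compound (217-fold dilution of DMSO stock) for 16 h at 37C. CCF4-AM substrate added 2 h at room temperature; 460/530 nm emission ratio fitted upward versus DMSO.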

Experiment [8] has as its system Brachyury (BRA) Protein Expression, Deisenroth Lab, TBXT (gene 6862). The experiment is described as follows: CCTE_Deisenroth_DEVTOX-GLR_legacy_Bra: (Legacy) CCTE's DevTox GLR-Endo Assay Evaluation of Brachyury (BRA) Protein Expression, Deisenroth Lab (AID 2284329; active means hit-call score of the fitted dose curve at least 0.9, where 1 is the maximum; inactive means score below 0.9). The method in brief:
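Readout: percent Bra+ cells by high-content fluorescence imaging, Bra+ meaning mean intensity 5x BMAD over pluripotent control median. RUES2-GLR cells dosed twice over 48 h differentiation; DMSO-control median subtracted before concentration-response fitting.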

Experiment [9] can be described thus: CCTE_Deisenroth_DEVTOX-GLR_legacy_CellCount: (Legacy) Viability Assessment in CCTE's DevTox GLR-Endo Assay, Deisenroth Lab (AID 2284331; active means hit-call score of the fitted dose curve at least 0.9, where 1 is the maximum; inactive means score below 0.9). The settings on record: actives raise or lower the signal. The method in brief:
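Human pluripotent RUES2-GLR cells differentiated 48 h with two 24-h-interval exposures, 10-point 1 nM–200 uM series, 0.2% DMSO. Fixed nuclei counted by high-content imaging (5 fields/well); bidirectional fit vs DMSO, n≥4.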

The subject of experiment [10] is SRY-box transcription factor 17 (SOX17) Protein Expression, Deisenroth Lab, SOX17 (gene 64321). The experiment is described as follows: CCTE_Deisenroth_DEVTOX-GLR_legacy_Sox17: (Legacy) CCTE's DevTox GLR-Endo Assay Evaluation of SRY-box transcription factor 17 (SOX17) Protein Expression, Deisenroth Lab (AID 2284341; active means hit-call score of the fitted dose curve at least 0.9, where 1 is the maximum; inactive means score below 0.9). The settings on record: actives raise or lower the signal. The method in brief:
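RUES2-GLR human pluripotent cells differentiated toward endoderm for 48 h, dosed twice at 24 h intervals (1 nM–200 uM, 10 points). Imaging gives % SOX17+ cells (intensity >5x BMAD above pluripotent control median); bidirectional fit versus 0.2% DMSO.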

The subject of experiment [11] is SRY-box transcription factor 2 (SOX2) Protein Expression, Deisenroth Lab, SOX2 (gene 6657). As to the kind of experiment: CCTE_Deisenroth_DEVTOX-GLR_legacy_Sox2: (Legacy) CCTE's DevTox GLR-Endo Assay Evaluation of SRY-box transcription factor 2 (SOX2) Protein Expression, Deisenroth Lab (AID 2284346; active means hit-call score of the fitted dose curve at least 0.9, where 1 is the maximum; inactive means score below 0.9). In outline:
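Read-out: fraction of Sox2+ cells by high-content fluorescence imaging of fixed RUES2-GLR cells after 48 h differentiation with two 24 h-spaced exposures. Positivity cutoff 5x BMAD above endoderm control median; 0.2% DMSO median subtracted.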

The test system is the same in experiment [12]. As to the kind of experiment: CCTE_Deisenroth_DEVTOX-GLR_Endo_SOX2: CCTE's DevTox GLR-Endo Assay Evaluation of SRY-box transcription factor 2 (SOX2) Protein Expression, Deisenroth Lab (AID 2284412). The method in brief:
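Endpoint is percent SOX2-positive cells (SOX2+ count/total cells) minus 0.2% DMSO control, from high-content imaging of fixed, nuclear-stained RUES2-GLR cells. Dosing twice at 24 h intervals over 48 h differentiation, 1 nM–200 uM in 10 points.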

Experiment [13] concerns SRY-box transcription factor 17 (SOX17) Protein Expression, Deisenroth Lab, SOX17 (gene 64321). As to the kind of experiment: CCTE_Deisenroth_DEVTOX-GLR_Endo_SOX17: CCTE's DevTox GLR-Endo Assay Evaluation of SRY-box transcription factor 17 (SOX17) Protein Expression, Deisenroth Lab (AID 2284413; active means hit-call score of the fitted dose curve at least 0.9, where 1 is the maximum; inactive means score below 0.9). The method in brief:
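Human RUES2-GLR cells carrying an inducible fluorescent reporter are differentiated in defined media for 48 h and dosed twice, 24 h apart. After fixation and nuclear staining, imaging yields SOX17+ cell percentage relative to 0.2% DMSO-treated differentiated cells.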

Experiment [14] relates to Brachyury (BRA) Protein Expression, TBXT (gene 6862). As to the kind of experiment: CCTE_Deisenroth_DEVTOX-GLR_Endo_BRA: CCTE's DevTox GLR-Endo Assay Evaluation of Brachyury (BRA) Protein Expression, Deisenroth Lab (AID 2284417; active means hit-call score of the fitted dose curve at least 0.9, where 1 is the maximum; inactive means score below 0.9). In outline:
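RUES2-GLR pluripotent cells differentiated 48 h with two chemical exposures 24 h apart, 10-point range 1 nM - 200 uM. Percentage of BRA+ cells per total count by high-content imaging, minus 0.2% DMSO control.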

The nature of experiment [15]: CCTE_Deisenroth_DEVTOX-GLR_Endo_CellCount: Viability Assessment in CCTE's DevTox GLR-Endo Assay, Deisenroth Lab (AID 2284420; active means hit-call score of the fitted dose curve at least 0.9, where 1 is the maximum; inactive means score below 0.9). The method in brief:
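RUES2-GLR human pluripotent cells seeded 24 h, then differentiated 48 h with two chemical exposures at 24 h intervals (10-point, 1 nM - 200 uM). Fixed, nuclear-stained, imaged; nuclei counts give % change in cell count versus 0.2% DMSO.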

Experiment [16] concerns SRY-box transcription factor 17 (SOX17) Protein Expression, Deisenroth Lab, SOX17 (gene 64321). As to the kind of experiment: CCTE_Deisenroth_DEVTOX-GLR_Pluri_SOX17: CCTE's DevTox GLR-Pluri Assay Evaluation of SRY-box transcription factor 17 (SOX17) Protein Expression, Deisenroth Lab (AID 2284427). The method in brief:
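RUES2-GLR human pluripotent cells were seeded 24 h, then differentiated 48 h in defined media with two chemical exposures 24 h apart (10-point series, 1 nM - 200 uM). Fixed, nuclear-stained cells were imaged; %SOX17+ cells minus 0.2% DMSO control reported.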

Experiment [17] has as its system SRY-box transcription factor 2 (SOX2) Protein Expression, Deisenroth Lab, SOX2 (gene 6657). The experiment is described as follows: CCTE_Deisenroth_DEVTOX-GLR_Pluri_SOX2: CCTE's DevTox GLR-Pluri Assay Evaluation of SRY-box transcription factor 2 (SOX2) Protein Expression, Deisenroth Lab (AID 2284428; active means hit-call score of the fitted dose curve at least 0.9, where 1 is the maximum; inactive means score below 0.9). The method in brief: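 Human pluripotent RUES2-GLR cells were seeded 24 h, then differentiated 48 h in defined media with two chemical doses at 24-h intervals (10-point, 1 nM–200 uM). Nuclear-stained cells were imaged; SOX2+ cells/cell count gave percent change versus 0.2% DMSO control.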

Experiment [18] deals with Brachyury (BRA) Protein Expression, Deisenroth Lab, TBXT (gene 6862). The experiment is described as follows: CCTE_Deisenroth_DEVTOX-GLR_Pluri_BRA: CCTE's DevTox GLR-Pluri Assay Evaluation of Brachyury (BRA) Protein Expression, Deisenroth Lab (AID 2284429). In outline:
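RUES2-GLR reporter line; 48 h mesoderm differentiation; two exposures, 24 h apart; 1 nM - 200 uM, 10 points; nuclear stain, high-content imaging, 5 fields/well; endpoint = %BRA+ cells of total count minus 0.2% DMSO; n=4.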

The nature of experiment [19]: CCTE_Deisenroth_DEVTOX-GLR_Pluri_CellCount: Viability Assessment in CCTE's DevTox GLR-Pluri Assay Evaluation of Total Cell Counts, Deisenroth Lab (AID 2284430; active means hit-call score of the fitted dose curve at least 0.9, where 1 is the maximum; inactive means score below 0.9). The method in brief: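 Cytotoxicity readout: fluorescent nuclei counts by high-content imaging, expressed as percent change relative to 0.2% DMSO. Human RUES2-GLR pluripotent line differentiated 48 h, dosed twice at 24-h intervals across 1 nM - 200 uM (10 points).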

For experiment [20], the target named is PGR (gene 5241) (UniProt P06401). The experiment is described as follows: TOX21_PR_BLA_Followup_Antagonist_ratio: Tox21 HEK293 Progesterone Receptor (PR) Antagonism Beta-lactamase Follow-Up Assay, Ratio (AID 2283934).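 Further: PR-UAS-bla HEK293T cells stimulated with 1 nM R5020 agonist for 16 hr.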 In outline: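 Readout is the blue/green (ch2/ch1) substrate cleavage ratio after 2 hours at room temperature, following 16 hr co-treatment of PR-bla HEK293T cells with compound and 1nM promegestone. Multiplexed CellTiter-Glo viability flags cytotoxicity; DMSO baseline.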

Experiment [21] is described as follows: TOX21_PR_BLA_Followup_Agonist_viability: Viability Assessment in the Tox21 HEK293 Progesterone Receptor (PR) Agonism Beta-lactamase Follow-Up Assay (AID 2283935).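 Further: signal loss means lower viability so actives are cytotoxic.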 The method in brief: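 Run multiplexed with the beta-lactamase FRET read, this endpoint measures ATP by CellTiter-Glo luminescence (30 min, room temperature). PR-UAS-bla HEK293T cells received compound 6 hr after plating and were then incubated 16 hr at 37C in 2% stripped serum.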

Experiment [22] is described as follows: TOX21_PR_BLA_Followup_Antagonist_viability: Viability Assessment in the Tox21 HEK293 Progesterone Receptor (PR) Antagonism Beta-lactamase Follow-Up Assay (AID 2283936).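 Further: cells exposed to compound with R5020 agonist for 16 h; hits lower the luminescence signal meaning cytotoxicity.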 The method in brief:
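PR-UAS-bla HEK293T cells in medium with 2% charcoal-stripped FBS were treated with compounds plus R5020 for 16 hr at 37C. After the beta-lactamase read, CellTiter-Glo was added to the same wells and luminescence read after 30 min at room temperature.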

Experiment [23] can be described thus: TOX21_PR_LUC_Followup_Agonist_viability: Viability Assessment in the Tox21 HEK293 Progesterone Receptor (PR) Agonism Luciferase Follow-Up Assay (AID 2283941).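 Further: loss of signal means cytotoxicity so actives lower viability.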 The method in brief:
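Cytotoxicity counter-readout in the PR-A luciferase reporter line HEK293, with 16 h compound exposure at 37C after cells were cultured in charcoal-stripped serum. Cellular ATP quantified by CellTiter-Glo luminescence.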

Sequence of Cellular tumor antigen p53 (Homo sapiens) (P04637 whole entry, looked up): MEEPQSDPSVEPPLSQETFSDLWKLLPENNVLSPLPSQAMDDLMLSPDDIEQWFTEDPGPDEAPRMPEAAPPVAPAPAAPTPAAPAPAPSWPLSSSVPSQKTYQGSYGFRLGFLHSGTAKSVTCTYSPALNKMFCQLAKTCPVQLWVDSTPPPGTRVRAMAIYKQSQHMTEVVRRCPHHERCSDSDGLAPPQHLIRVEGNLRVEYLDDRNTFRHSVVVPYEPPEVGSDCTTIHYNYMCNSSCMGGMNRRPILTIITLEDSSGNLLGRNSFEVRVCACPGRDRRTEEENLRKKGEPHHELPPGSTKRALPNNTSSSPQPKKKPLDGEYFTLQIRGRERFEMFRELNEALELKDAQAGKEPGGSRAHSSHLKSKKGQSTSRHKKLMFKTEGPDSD
Sequence of PGR (gene 5241) (P06401 whole entry, looked up): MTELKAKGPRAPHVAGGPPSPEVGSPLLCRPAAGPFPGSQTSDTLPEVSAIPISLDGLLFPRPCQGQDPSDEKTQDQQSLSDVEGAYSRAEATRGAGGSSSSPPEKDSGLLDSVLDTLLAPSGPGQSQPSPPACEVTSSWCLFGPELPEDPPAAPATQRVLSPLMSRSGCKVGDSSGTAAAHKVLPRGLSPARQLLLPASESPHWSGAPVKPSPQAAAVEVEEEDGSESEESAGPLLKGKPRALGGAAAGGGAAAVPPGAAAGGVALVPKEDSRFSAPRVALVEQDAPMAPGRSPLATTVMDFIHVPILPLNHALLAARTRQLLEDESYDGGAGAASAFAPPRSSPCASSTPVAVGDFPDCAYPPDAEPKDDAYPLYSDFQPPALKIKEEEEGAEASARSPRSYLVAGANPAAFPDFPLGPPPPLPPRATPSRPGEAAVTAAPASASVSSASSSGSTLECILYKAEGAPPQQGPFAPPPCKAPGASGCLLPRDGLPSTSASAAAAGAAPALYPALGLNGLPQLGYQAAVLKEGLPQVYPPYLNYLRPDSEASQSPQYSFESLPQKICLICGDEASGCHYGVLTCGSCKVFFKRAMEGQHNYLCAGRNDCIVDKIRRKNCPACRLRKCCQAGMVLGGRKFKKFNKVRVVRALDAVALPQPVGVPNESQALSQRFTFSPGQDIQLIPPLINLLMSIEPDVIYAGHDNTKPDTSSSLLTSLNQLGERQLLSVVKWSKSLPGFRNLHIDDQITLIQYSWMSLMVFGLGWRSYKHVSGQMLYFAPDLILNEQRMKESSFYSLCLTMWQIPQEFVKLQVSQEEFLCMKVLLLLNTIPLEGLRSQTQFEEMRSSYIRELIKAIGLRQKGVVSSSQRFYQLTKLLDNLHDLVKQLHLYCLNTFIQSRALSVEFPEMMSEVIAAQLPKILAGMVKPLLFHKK

For the molecule `COc1cc2ncnc(Nc3ccc(F)c(Cl)c3)c2cc1OCCCN1CCOCC1`, the molecule was classed as inactive in [1], in experiment [2], in experiment [3], in experiment [5], in experiment [6] and in experiment [7]. The molecule was called inactive in experiment [16], in experiment [17], in experiment [18] and in [19]. The AC50 is 40.7 µM (active) in experiment [4]; 8.42 µM (active) in experiment [8]; 6.58 µM (active) in experiment [9]; 5.74 µM (active) in [10]; 5.86 µM (active) in experiment [11]; 10.9 µM (active) in [12]. Further, the AC50 in experiment [13] was 5.78 µM (active); in experiment [14], 10.8 µM (active); in experiment [15], 6.57 µM (active).

In the case of `c1ccc(OCc2ccc(CCCN3CCOCC3)cc2)cc1`, the outcome in [1], in experiment [2], in experiment [3], in experiment [4], in experiment [5] and in experiment [6] was inactive. Besides, the outcome in [7] was inactive.

On to `C[C@]12CCC(=O)C=C1C=C[C@@H]1[C@@H]2CC[C@@]2(C)[C@H]1CC[C@@]21CCC(=O)O1`, for which the molecule was classed as inactive in experiment [1], in experiment [2], in experiment [3], in experiment [4], in experiment [5] and in experiment [6]. For the same molecule, the outcome in experiment [20], in experiment [21], in experiment [22] and in experiment [23] was inactive.

As to `Cc1ccc(NC(=O)N(C)C)cc1NC(=O)N(C)C`, the call in [1], in experiment [2], in experiment [3], in experiment [4], in experiment [5] and in [6] was inactive.

One may read the AC50 as the midpoint of the concentration-response curve, whichever way the signal moves.
